In the supplement of paper PMC10849652:
Of roughly 8,800 targets only a part is listed; those with a hit were picked by preference. About 0.5% of all pairs of compound and target were hits.

Assays:
Assay in all cases: log2 fold change, soluble protein after heating vs DMSO (PISA); higher = thermal stabilisation; K562 lysate, 10 uM; active = over 0.2 and 3.5 SD of the protein, either way, in both replicates (recomputed)
[1] = compound: C=CC(=O)N1CCC[C@@H](n2nc(-c3ccc(Oc4ccccc4)cc3)c3c(N)ncnc32)C1 [ibrutinib]
Method in brief: (§1)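 Values give the log-two fold change in thermal stability against solvent controls, from duplicates. Crude K562 extract at 1 mg/mL protein, made by dounce homogenisation in PBS pH 7.4 with 1 mM MgCl2, was treated with 10 μM compound for 30 min. After 3 min heating across 48°C-58°C, aliquots were pooled, adjusted to 0.5% NP-40 at 4°C and centrifuged at 21,000xg for 90 min. The supernatant was measured by TMTpro 16plex LC-MS/MS with channel sums equalised.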

[2] = compound: CC(=O)c1cnc2ccc(-c3cc(Cl)c(O)c(Cl)c3)nc2c1N[C@H]1CC[C@H](CN(C)C)CC1
Method in brief: as §1

[3] = compound: CC(C)(C)Cn1c(N)nc2ccc(-c3[nH]c(C(C)(C)C)nc3-c3ccc(F)cc3)nc21 [ralimetinib]
Method in brief: as §1

[4] = compound: CC(C)(O)CC(=O)NCCn1ccc2ncnc(Nc3ccc(Oc4cccc(C(F)(F)F)c4)c(Cl)c3)c21
Method in brief: as §1

[5] = compound: CC(C)C1=C2N=C(C=C(N2N=C1)NCC3=CC=CC=C3)NCCCCCCN
Method in brief: as §1

[6] = compound: CC1=C(C(CC(=O)N1)C2=CC=C(C=C2)C(F)(F)F)C(=O)NC3=C(C=C4C(=C3)C=NN4)F
Method in brief: as §1

[7] = compound: CC1=C(C2=C(C=C1)C(=O)C3=CC=CC=C3N2CCCN)C
Method in brief: as §1

[8] = compound: CC1=C(C=C(C=C1)NC(=O)C2=CC(=CC=C2)C(C)(C)C#N)NC3=CC4=C(C=C3)N=CN(C4=O)C
Method in brief: as §1

[9] = compound: CC1=C(C=C(C=C1)NC(=O)C2=CC(=CC=C2)N(C)C)NC(=O)C3=CC=C(C=C3)O
Method in brief: as §1

[10] = compound: CC1=CC=C(C=C1)SC2=C3C=C(SC3=CN=C2)C(=O)N
Method in brief: as §1

[11] = compound: CCCS(=O)(=O)Nc1ccc(F)c(C(=O)c2c[nH]c3ncc(-c4ccc(Cl)cc4)cc23)c1F [vemurafenib]
Method in brief: as §1

[12] = compound: CCCS(=O)(=O)Nc1ccc(F)c(C(=O)c2c[nH]c3ncc(Cl)cc23)c1F
Method in brief: as §1

[13] = compound: CCN(CCCOc1ccc2c(Nc3cc(CC(=O)Nc4cccc(F)c4)[nH]n3)ncnc2c1)CCOP(=O)(O)O [barasertib]
Method in brief: as §1

[14] = compound: CC[C@@H]1C(=O)N(C)c2cnc(Nc3ccc(C(=O)NC4CCN(C)CC4)cc3OC)nc2N1C1CCCC1
Method in brief: as §1

[15] = compound: CC[C@@H]1C(=O)N(C)c2cnc(Nc3ccc(C(=O)N[C@H]4CC[C@H](N5CCN(CC6CC6)CC5)CC4)cc3OC)nc2N1C(C)C [volasertib]
Method in brief: as §1

[16] = compound: CCn1c(C(=O)N(C2CC2)C2CC2)cc2c3c(ncn3C)c(Nc3cc(C)n(C)n3)nc21
Method in brief: as §1

[17] = compound: CCn1cc(-c2ccnc3[nH]c(-c4cccc(CN(C)C)c4)cc23)c(-c2ccc(NC(=O)N(C)C)cc2)n1
Method in brief: as §1

[18] = compound: CN1CCC(CNc2ccc3ncc(-c4cccc(OC(F)(F)F)c4)n3n2)CC1
Method in brief: as §1

[19] = compound: CN1CCN(CCOc2cc(OC3CCOCC3)c3c(Nc4c(Cl)ccc5c4OCO5)ncnc3c2)CC1 [saracatinib]
Method in brief: as §1

[20] = compound: CN1CCN(c2nc(C3=C(c4c[nH]c5ccccc45)C(=O)NC3=O)c3ccccc3n2)CC1 [sotrastaurin]
Method in brief: as §1

Measured: log2 fold change

MYCBP (UniProt Q99417)
UniProt Q99417, sequence (Q99417 whole entry, looked up): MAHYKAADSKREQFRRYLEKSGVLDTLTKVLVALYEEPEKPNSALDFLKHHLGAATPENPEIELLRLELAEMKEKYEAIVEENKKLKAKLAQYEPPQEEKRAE
active: [17] -0.589
inactive: [1] 0.188 | [2] -0.009 | [3] 0.021 | [4] -0.04 | [5] 0.002 | [6] -0.007 | [7] -0.017 | [8] 0.032 | [9] -0.002 | [10] -0.009 | [11] -0.001 | [12] 0 | [13] 0.16 | [14] -0.003 | [15] 0.044 | [16] -0.007 | [18] 0.189 | [19] 0.021 | [20] 0.035

MT-CYB (UniProt P00156)
UniProt P00156, sequence (P00156 whole entry, looked up): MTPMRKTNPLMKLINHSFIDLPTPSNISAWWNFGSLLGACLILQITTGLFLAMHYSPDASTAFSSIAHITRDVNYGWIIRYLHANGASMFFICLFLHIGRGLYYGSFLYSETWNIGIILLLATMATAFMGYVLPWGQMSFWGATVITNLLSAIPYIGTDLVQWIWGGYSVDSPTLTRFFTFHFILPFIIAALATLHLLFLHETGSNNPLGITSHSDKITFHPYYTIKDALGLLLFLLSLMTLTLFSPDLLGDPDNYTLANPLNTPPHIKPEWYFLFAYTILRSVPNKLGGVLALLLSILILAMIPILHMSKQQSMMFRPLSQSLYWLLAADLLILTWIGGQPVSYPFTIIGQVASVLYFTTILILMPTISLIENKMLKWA
inactive: [1] 0.133 | [2] -0.055 | [3] 0.001 | [4] -0.064 | [5] -0.094 | [6] 0.03 | [7] -0.107 | [8] 0.039 | [9] -0.093 | [10] 0.198 | [11] 0.004 | [12] -0.03 | [13] -0.054 | [14] 0 | [15] 0.056 | [16] -0.097 | [19] 0.047 | [20] 0.027
active: [17] -0.993 | [18] 0.521

NSL1 (UniProt Q96IY1)
UniProt Q96IY1, sequence (Q96IY1 whole entry, looked up): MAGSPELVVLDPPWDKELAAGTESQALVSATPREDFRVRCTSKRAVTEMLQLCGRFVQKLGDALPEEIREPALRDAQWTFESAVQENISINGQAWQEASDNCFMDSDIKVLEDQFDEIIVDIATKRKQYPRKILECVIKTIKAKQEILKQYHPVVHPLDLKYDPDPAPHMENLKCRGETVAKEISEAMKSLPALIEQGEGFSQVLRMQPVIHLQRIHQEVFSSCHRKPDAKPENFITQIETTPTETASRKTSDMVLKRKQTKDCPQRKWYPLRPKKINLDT
inactive: [1] -0.019 | [2] -0.002 | [3] 0.003 | [4] -0.052 | [5] 0.011 | [6] -0.066 | [7] 0.023 | [8] 0.009 | [9] 0.008 | [10] 0.036 | [11] -0.017 | [12] 0 | [13] -0.06 | [14] 0.005 | [15] 0.007 | [16] 0.048 | [17] -0.016 | [18] 0.047 | [19] 0.012 | [20] 0.005

NTMT1 (UniProt Q9BV86)
UniProt Q9BV86, sequence (Q9BV86 whole entry, looked up): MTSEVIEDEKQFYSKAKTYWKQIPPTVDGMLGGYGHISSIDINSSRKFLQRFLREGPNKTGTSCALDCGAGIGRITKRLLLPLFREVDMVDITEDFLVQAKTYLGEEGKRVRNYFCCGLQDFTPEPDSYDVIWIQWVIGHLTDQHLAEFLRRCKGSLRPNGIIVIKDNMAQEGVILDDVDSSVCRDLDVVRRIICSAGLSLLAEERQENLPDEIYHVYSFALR
inactive: [1] -0.025 | [2] 0.022 | [3] -0.025 | [4] -0.018 | [5] 0 | [6] -0.005 | [7] -0.01 | [8] -0.008 | [9] 0.047 | [10] 0.01 | [11] 0.023 | [12] 0.026 | [13] 0.026 | [14] -0.029 | [15] -0.024 | [16] 0.015 | [17] 0.055 | [18] -0.101 | [19] 0.008 | [20] 0.056

PAIP2 (UniProt Q9BPZ3)
UniProt Q9BPZ3, sequence (Q9BPZ3 whole entry, looked up): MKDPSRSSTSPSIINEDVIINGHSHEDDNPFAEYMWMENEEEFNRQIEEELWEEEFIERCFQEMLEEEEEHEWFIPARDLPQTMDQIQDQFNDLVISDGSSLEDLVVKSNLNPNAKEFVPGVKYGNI
inactive: [1] 0.145 | [2] 0.012 | [3] -0.05 | [4] -0.006 | [5] 0.006 | [6] 0.015 | [7] 0.028 | [8] 0.01 | [9] -0.003 | [10] -0.008 | [11] 0 | [12] -0.013 | [14] 0.039 | [15] -0.018 | [16] 0.02 | [17] -0.043 | [18] -0.001 | [19] -0.081 | [20] -0.073
active: [13] 0.272

NUMBL (UniProt Q9Y6R0)
UniProt Q9Y6R0, sequence (Q9Y6R0 whole entry, looked up): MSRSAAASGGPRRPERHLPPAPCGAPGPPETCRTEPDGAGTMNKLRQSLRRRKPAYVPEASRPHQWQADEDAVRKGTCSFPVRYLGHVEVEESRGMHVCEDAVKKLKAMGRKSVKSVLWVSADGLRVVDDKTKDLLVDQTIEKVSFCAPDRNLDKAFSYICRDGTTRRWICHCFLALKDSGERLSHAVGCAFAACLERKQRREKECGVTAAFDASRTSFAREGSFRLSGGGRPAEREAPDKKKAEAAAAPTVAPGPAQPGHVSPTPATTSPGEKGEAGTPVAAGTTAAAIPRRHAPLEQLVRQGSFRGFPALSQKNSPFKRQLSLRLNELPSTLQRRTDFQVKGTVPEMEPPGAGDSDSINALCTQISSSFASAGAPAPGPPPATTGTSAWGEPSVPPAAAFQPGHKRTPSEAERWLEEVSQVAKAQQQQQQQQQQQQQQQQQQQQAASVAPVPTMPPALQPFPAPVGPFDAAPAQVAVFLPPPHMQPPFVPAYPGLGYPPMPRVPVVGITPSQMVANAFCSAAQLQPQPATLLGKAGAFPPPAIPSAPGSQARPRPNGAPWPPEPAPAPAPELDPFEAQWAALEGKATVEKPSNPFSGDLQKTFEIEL
inactive: [1] 0.047 | [2] -0.023 | [3] -0.009 | [4] 0.028 | [5] 0.07 | [6] 0.071 | [7] -0.081 | [8] 0.076 | [9] 0.058 | [10] -0.008 | [11] -0.06 | [12] 0.014 | [13] -0.005 | [14] -0.009 | [15] -0.037 | [16] 0.189 | [17] 0.032 | [18] -0.011 | [19] 0.052 | [20] -0.278

NBN (UniProt O60934)
UniProt O60934, sequence (O60934 whole entry, looked up): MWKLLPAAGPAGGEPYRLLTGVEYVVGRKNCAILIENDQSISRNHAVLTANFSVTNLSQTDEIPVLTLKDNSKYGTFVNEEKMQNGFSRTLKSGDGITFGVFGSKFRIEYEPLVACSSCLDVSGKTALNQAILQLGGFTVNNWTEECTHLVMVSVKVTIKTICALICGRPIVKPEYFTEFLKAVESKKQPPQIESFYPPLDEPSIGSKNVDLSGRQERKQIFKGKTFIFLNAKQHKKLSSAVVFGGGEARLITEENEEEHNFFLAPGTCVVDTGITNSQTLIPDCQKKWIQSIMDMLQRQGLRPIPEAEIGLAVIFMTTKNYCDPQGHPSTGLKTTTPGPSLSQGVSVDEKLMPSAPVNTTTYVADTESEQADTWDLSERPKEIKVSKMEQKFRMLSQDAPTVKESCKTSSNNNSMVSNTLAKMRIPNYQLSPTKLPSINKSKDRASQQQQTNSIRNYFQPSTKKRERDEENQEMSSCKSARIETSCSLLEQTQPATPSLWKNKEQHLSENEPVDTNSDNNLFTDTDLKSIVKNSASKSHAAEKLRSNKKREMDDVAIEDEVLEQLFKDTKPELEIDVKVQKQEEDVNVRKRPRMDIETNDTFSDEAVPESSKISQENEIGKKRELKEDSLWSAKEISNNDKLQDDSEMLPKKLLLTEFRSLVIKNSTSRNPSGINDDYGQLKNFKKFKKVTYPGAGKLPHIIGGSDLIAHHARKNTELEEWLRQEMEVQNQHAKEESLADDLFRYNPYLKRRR
inactive: [1] 0.016 | [2] -0.003 | [3] 0.014 | [4] 0.01 | [5] -0.016 | [6] -0.007 | [7] -0.015 | [8] -0.021 | [9] 0.022 | [10] -0.016 | [11] 0.011 | [12] 0.011 | [13] 0.037 | [14] -0.028 | [15] -0.019 | [16] -0.003 | [17] 0.043 | [18] -0.058 | [19] 0.025 | [20] 0.001

OSGEP (UniProt Q9NPF4)
UniProt Q9NPF4, sequence (Q9NPF4 whole entry, looked up): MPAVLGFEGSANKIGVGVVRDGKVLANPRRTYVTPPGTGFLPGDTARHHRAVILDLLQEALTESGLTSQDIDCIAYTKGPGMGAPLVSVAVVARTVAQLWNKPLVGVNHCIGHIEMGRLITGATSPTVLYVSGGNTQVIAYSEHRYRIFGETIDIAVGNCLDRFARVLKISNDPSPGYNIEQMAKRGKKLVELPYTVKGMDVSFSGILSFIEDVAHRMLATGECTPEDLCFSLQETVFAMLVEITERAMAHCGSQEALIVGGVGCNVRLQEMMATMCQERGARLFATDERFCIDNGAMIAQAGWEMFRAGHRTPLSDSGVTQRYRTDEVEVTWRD
inactive: [1] -0.009 | [2] 0.02 | [3] 0.022 | [4] -0.03 | [5] -0.003 | [6] 0 | [7] 0.001 | [8] 0.012 | [9] -0.057 | [10] -0.002 | [11] 0.003 | [12] 0.026 | [13] 0.031 | [14] -0.059 | [15] -0.037 | [16] -0.03 | [17] -0.065 | [18] 0.026 | [19] -0.006 | [20] -0.008

NCAPH2 (UniProt Q6IBW4)
UniProt Q6IBW4, sequence (Q6IBW4 whole entry, looked up): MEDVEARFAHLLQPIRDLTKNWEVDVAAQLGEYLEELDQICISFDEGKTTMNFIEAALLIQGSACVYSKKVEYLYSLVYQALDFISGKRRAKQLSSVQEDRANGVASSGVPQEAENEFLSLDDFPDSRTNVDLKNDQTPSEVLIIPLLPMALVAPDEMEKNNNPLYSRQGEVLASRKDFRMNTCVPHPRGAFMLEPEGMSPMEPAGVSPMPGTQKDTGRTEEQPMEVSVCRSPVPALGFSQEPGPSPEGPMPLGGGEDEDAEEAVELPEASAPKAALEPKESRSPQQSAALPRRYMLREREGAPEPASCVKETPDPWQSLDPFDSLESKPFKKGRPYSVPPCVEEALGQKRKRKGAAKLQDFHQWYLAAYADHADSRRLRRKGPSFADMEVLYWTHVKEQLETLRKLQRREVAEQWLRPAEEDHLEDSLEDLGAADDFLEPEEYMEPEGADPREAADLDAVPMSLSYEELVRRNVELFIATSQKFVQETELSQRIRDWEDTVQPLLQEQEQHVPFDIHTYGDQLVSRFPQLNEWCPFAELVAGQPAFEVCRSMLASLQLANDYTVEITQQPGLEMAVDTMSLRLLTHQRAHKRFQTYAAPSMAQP
inactive: [1] -0.033 | [2] -0.01 | [3] 0.066 | [4] -0.091 | [5] 0.028 | [6] -0.017 | [7] 0 | [8] 0.01 | [9] 0.055 | [10] 0.011 | [11] -0.044 | [12] 0.027 | [13] 0.058 | [14] 0.027 | [15] -0.002 | [16] -0.014 | [17] -0.032 | [18] 0.02 | [19] 0.001 | [20] 0.03
